Experimental data from PubChem BioAssay.

Biological target: Voltage-gated potassium channel subunit beta-2 (Rattus norvegicus) (UniProt P62483)
Assay: KvBeta positive modulators, primary screen, biochemical, NADPH fluorescence (AID 623);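 further: fluorescence intensity change per second fitted from 20 to 320 s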
Conditions: Recombinant KvBeta, NADPH fluorescence decrease slope, 10 min; at 10 µM; hits give low values;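 active means NADPH fluorescence slope more negative than the mean of all samples by about 3 SD, 99.7% confidence; inactive means the rest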

Voltage-gated potassium channel subunit beta-2 (Rattus norvegicus), sequence (P62483 whole entry, looked up): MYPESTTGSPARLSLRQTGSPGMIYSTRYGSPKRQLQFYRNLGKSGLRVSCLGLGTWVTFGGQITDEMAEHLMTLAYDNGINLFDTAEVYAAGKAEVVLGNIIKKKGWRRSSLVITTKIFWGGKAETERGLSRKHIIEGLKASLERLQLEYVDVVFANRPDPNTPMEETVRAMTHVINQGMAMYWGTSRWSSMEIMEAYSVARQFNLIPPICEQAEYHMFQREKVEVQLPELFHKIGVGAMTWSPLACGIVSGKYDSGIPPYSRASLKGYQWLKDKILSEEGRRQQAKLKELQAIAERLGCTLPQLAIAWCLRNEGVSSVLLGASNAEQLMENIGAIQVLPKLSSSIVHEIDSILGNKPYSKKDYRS

NADPH fluorescence slope, inactive:
Cc1onc(-c2c(Cl)cccc2Cl)c1C(=O)N1CCc2ccccc21 -3.1e-05, CN1CCN(C2=C(Cl)C(=O)N(c3cccc(Cl)c3)C2=O)CC1 -3.9e-05, COc1ccc(CCNC(=O)c2ccncc2)cc1OC -4.1e-05, O=c1c2cc(Cl)ccc2[nH]c(=S)n1Cc1ccco1 -4.8e-05, Nc1nc(SCc2nc3scc(-c4cccs4)c3c(=O)[nH]2)n[nH]1 8.2e-06, Cn1c(=O)c2c([nH]c(=O)n2C)n(C)c1=O -0.000114, COc1ccccc1CN1CC(C(=O)NCc2cccnc2)CC1=O (stereo not given) -2.4e-05, COc1ccc(-n2nnnc2SCC(=O)c2ccc(O)c(O)c2)cc1 -0.000117, Cc1ccc2c(c1)N(CC(=O)Nc1ccc3c(c1)OCCO3)C(=O)CO2 -5e-05, Cc1nc2ccc(N3C(=O)CCC3=O)cc2[nH]1 5.4e-06, CCOC(=O)c1oc2ccccc2c1NC(=O)c1cccc(OC)c1OC -1.9e-05, CCC(C)NC(=O)c1ccccc1NC(=O)C(C)N(c1ccccc1)S(C)(=O)=O (stereo not given) 8.2e-06, O=C(Nc1sc2c(c1C(=O)NCc1ccco1)CCCC2)c1ccc2c(c1)OCO2 3.8e-06, CCOC(=O)c1ccc(NS(=O)(=O)c2ccc3c(c2)CCCN3C(C)=O)cc1 8.9e-06, CC12COC3(C(=O)Nc4ccc(Cl)cn4)CC1CCC32C (stereo not given) -5.6e-05, CC1CCC2C(C1)c1sc(=O)[nH]c1SC2(C)C (stereo not given) 2e-05, Brc1ccc(-c2csc(/N=C/N3CCOCC3)n2)cc1 -8.8e-05, Cc1nnc(SCc2cn3ccsc3n2)n(N)c1=O 1.9e-05, CCOc1ccc(-c2nnc(N)s2)cc1 -0.000137, C=CCn1c(=O)c(C(=O)Nc2ccccc2C(=O)OCC)c(O)c2ccccc21 -4.7e-05, C=CCn1c(COc2ccccc2)nnc1SCC(=O)C(C)(C)C -3.9e-05, O=C(c1ccco1)N1CCN(C(=O)c2cc3c(s2)-c2ccccc2OC3)CC1 3.2e-05, O=C(NCc1cccs1)C1CCCN(c2ncccn2)C1 (stereo not given) -1.3e-05, Cc1cc(C)c2[nH]c(=O)c(C(c3nnnn3Cc3ccc4c(c3)OCO4)N3CCC(C)CC3)cc2c1 (stereo not given) 6.4e-06, COc1cccc(-c2nc(CS(=O)(=O)CC(=O)Nc3cc(C)ccc3C)c(C)o2)c1 -4.8e-05, Cc1ccc(C2=Nc3ccccc3NC(C)(c3ccc(C)o3)C2)o1 (stereo not given) 1.2e-05, CCOC(=O)c1ccc(N=c2sc(C(=O)OC)cc(=O)n2Cc2ccco2)cc1 -4.8e-05, COc1ccc2c(c1)C(C)=CC(C)(C)N2C(=O)CSc1nnc(-c2ccc(C)cc2)o1 4.8e-05, CC(C)C1N=C2c3ccccc3N=C(SCc3cc(=O)n4ccccc4n3)N2C1=O (stereo not given) 2.2e-05, CCCCN(CCCC)CCn1cnc2c([nH]c3ccc(OC)cc32)c1=O -1.1e-05, CC1CC(=O)c2cnc(NCC3CCCO3)nc2C1 (stereo not given) -2.9e-05, CCC(CO)Nc1ncnc2c1cnn2-c1ccc(Cl)cc1 (stereo not given) -1.3e-05, CC(C)CCNC(=O)C(C)N(Cc1ccc(F)cc1)C(=O)c1ccc(CN2CCCCC2)o1 (stereo not given) -6e-05, O=C(OC1CCOC1=O)c1ccc(S(=O)(=O)N2CCCCCC2)cc1 (stereo not given) 7.8e-06, COC(=O)C1C(=O)c2c([nH]c(C(=O)OCCOC(C)C)c2C)CC1C (stereo not given) -5.7e-05, CC(=O)c1cc(-c2ccc(F)cc2)n(CCC(=O)Nc2cc(C)[nH]n2)c1C -3.1e-05, CCCn1c(=O)c2ccccc2n2c(SCCOc3ccccc3F)nnc12 4.6e-05, O=C1c2ccccc2C(Nc2ccc(F)c(Cl)c2)N1Cc1ccco1 (stereo not given) -5.5e-05, COCCn1c(COc2ccc(Cl)cc2)nnc1SCC(N)=O -6e-05, CCOC(=O)N1CCN(S(=O)(=O)c2ccc(F)c(C(=O)Nc3cc(C)cc(C)c3)c2)CC1 -1.2e-05
